Screening results: PubChem BioAssay, several laboratories
esBAF inh: Bmi1 luciferase reporter increase in mESCs, primary screen, esBAF inhibitor project, mouse ES cells, Bmi1 luciferase knock-in, single point. 24 h; 100% = twice the neutral-well signal. reporter increase, % at 12.5 µM. actives 2% (n = 350,000). AID 602393, 2012; in the data active = activation above about 40%; inconclusive = no clear call, values can overlap the other calls;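 also: 0% = median of the plate's neutral control wells and 100% = double that signal; a rise in the Bmi1 reporter signal indicates esBAF inhibition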
MITF act: activators of MITF-driven TRPM1 promoter reporter, primary screen, cell-based, SK-MEL-5, luciferase, single point; SK-MEL-5 TRPM1-promoter luciferase, 24 h; % of positive control, neutral wells = 0; activation, % at 12.5 µM; actives 0.75% (n = 300,000); AID 588334, 2011;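 active = mean activation of at least 80% with every replicate also reaching 80%; inconclusive = mean reaches 80% but some replicate falls short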;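 also: 0% = neutral control wells and 100% = parthenolide positive control wells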
Wnt bcat act: Wnt/beta-catenin pathway activators, primary screen, cell-based, plate reader, single point; actives 1.2% (n = 300,000); Wnt/beta-catenin reporter cell assay, activator; AID 743398, 2014; activation, % at 9.35 µM; in the data active = activation above about 30%, passing the limit was not always enough; inconclusive = no clear call, values can overlap the other calls;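 also: 0% = neutral control wells and 100% = positive control wells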
APOBEC3G inh: APOBEC3G DNA deaminase inhibitors, primary screen, biochemical, fluorescence, single-stranded DNA substrate, uHTS | recombinant A3G, ssDNA deamination FAM/TAMRA fluorescence | inhibition, % at 20 µM | actives 0.28% (n = 330,000);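 active = inhibition of at least 40% at 20 µM, with no more than 30% in the related APOBEC3A deaminase screen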;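 also: plate controls were DMSO wells with A3G for no effect and wells lacking A3G enzyme for full effect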
Target sequence (Q9HC16 whole entry, looked up): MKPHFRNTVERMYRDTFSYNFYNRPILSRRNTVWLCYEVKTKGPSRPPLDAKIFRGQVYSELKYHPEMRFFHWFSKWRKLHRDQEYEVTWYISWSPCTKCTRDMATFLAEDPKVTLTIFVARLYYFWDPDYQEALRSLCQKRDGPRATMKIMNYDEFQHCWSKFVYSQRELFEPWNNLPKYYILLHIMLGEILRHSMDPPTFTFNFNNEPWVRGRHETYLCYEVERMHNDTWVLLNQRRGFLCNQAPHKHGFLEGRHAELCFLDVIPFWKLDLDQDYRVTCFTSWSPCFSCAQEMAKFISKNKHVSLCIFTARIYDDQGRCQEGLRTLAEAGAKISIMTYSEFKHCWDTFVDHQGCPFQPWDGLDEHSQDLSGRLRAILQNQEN
APOBEC3A inh: APOBEC3A ssDNA deaminase inhibitors, primary screen, selectivity assay for APOBEC3G inhibitor project, biochemical, FAM/TAMRA oligo cleavage fluorescence; DNA dC->dU-editing enzyme APOBEC-3A (Homo sapiens), P31941; recombinant A3A, FAM/TAMRA ssDNA deamination fluorescence; inhibition, % at 20 µM; actives 0.41% (n = 330,000); AID 493011, 2011;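 active = at least 40% inhibition at 20 µM here, with at most 30% in a related deaminase screen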;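 also: plate controls were A3A with DMSO for no effect and wells lacking A3A enzyme for full effect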
Target sequence (P31941 whole entry, looked up): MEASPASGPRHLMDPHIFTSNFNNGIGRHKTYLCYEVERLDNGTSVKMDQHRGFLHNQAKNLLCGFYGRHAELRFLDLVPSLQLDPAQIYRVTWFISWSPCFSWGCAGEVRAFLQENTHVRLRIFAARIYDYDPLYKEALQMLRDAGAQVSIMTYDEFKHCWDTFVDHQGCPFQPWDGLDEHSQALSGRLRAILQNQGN
PHOSPHO1 inh: PubChem AID 1565. Phosphoethanolamine/phosphocholine phosphatase (Homo sapiens), Q8TCT1. recombinant PHOSPHO1, absorbance phosphatase assay. inhibition, % at 13.3 µM. actives 1.1% (n = 290,000); in the data active = inhibition above about 60%
esBAF Ring1 qPCR: Ring1 mRNA increase in mouse ESCs, confirmation, esBAF inhibitor project, cell-based, mouse ESC, RT-qPCR, cherry-pick | mouse ESC E14, Ring1 mRNA RT-qPCR fold change | AID 743176, 2013 | shares compounds with esBAF inh | fold change at 33 µM | 550 tested, under 10 active;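 active = Ring1 gene expression raised more than 2-fold over untreated cells in both replicates at either tested dose; inconclusive = only one replicate above 2-fold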;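 also: Ring1 transcript normalised to actin housekeeping signal by TaqMan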
Fgf4 repress: Fgf4 mRNA decrease in mouse ESCs, confirmation, esBAF inhibitor project, cell-based, mouse ESC, RT-qPCR, cherry-pick | actives 4% (n = 550) | mouse ESC E14, Fgf4 mRNA qPCR fold change; hits give low values | Fgf4 expression fold change at 33 µM | shares compounds with esBAF inh;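 active = Fgf4 expression under 0.8 fold of control in both repeat measurements at one or both tested doses; inconclusive = under 0.8 fold in just a single repeat measurement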;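 also: Fgf4 transcript normalised to actin in duplex TaqMan qPCR; cells exposed to compound for 24 h before lysis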
esBAF Bmi1 qPCR: esBAF inhibition via Bmi1 de-repression, confirmation, cell-based, RT-qPCR, mouse ESC, single point, cherry-pick | shares compounds with esBAF inh | mouse ESE14 ES cells, Bmi1 mRNA qPCR fold; hits give high values | fold change at 33 µM | 550 tested, under 10 active;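 active = Bmi1 expression fold change above 6 at either tested concentration, seen in replicate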;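 also: higher fold means more Bmi1 de-repression and stronger esBAF inhibition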
A549 tox SP: A549 cell cytotoxicity, cytotoxicity control, plate reader, single point, cherry-pick; 550 tested, under 10 active; AID 743188, 2013; cell viability change % (negative = cytotoxic), % at 25 µM, hits read low; shares compounds with esBAF inh; call rule not given here
HepG2 tox SP: HepG2 cell cytotoxicity, cytotoxicity control, plate reader, single point, cherry-pick | shares compounds with esBAF inh | hits give low values | activity change, negative = inhibition, % at 25 µM | actives 4% (n = 550); in the data active = activity change below about -50%
HEK293 tox SP: HEK293 cell cytotoxicity, cytotoxicity control, plate reader, single point, cherry-pick | shares compounds with esBAF inh | activity change, negative = inhibition, % at 25 µM, hits read low | actives 3% (n = 550); in the data active = activity change below about -38%, passing the limit was not always enough
Active calls of the source: *; ? = inconclusive; · = not tested or not shown. The list is not random: actives were taken first. Their share in the collection is about 3.6%.

SMILES | esBAF inh | MITF act | Wnt bcat act | APOBEC3G inh | APOBEC3A inh | PHOSPHO1 inh | esBAF Ring1 qPCR | Fgf4 repress | esBAF Bmi1 qPCR | A549 tox SP | HepG2 tox SP | HEK293 tox SP
COc1ccc2oc3cc(Cl)ccc3c(=O)c2c1 | 79.6* | · | 3.6 | · | · | · | 1.1 | ? | 1.43 | 8.4 | -30.3 | -10.4
COCC(=O)Nc1ccc2c(c1)C(=O)N(C)C[C@H](OC)[C@@H](C)CN[C@@H](C)CO2 | 0.0 | · | · | · | · | · | · | · | · | · | · | ·
CC(C)[C@@H](C)NC(=O)N(C)C[C@@H]1OCc2ccccc2-c2ccccc2C(=O)N([C@@H](C)CO)C[C@@H]1C | -0.5 | · | · | · | · | · | · | · | · | · | · | ·
C=CCNc1nc(NCc2cccc(OC)c2)c2sc(-c3ccccc3)cc2n1 | 70.9* | · | -2.3 | · | · | · | 3.7* | 0.3* | 17.3* | -7.5 | -48.0 | -65.9*
CC(=O)N(C)C[C@H]1Oc2ncc(C#CC3(O)CCCC3)cc2C(=O)N([C@H](C)CO)C[C@@H]1C | -1.4 | · | · | · | · | · | · | · | · | · | · | ·
O=C(C[C@@H]1CC[C@H](NC(=O)Cc2cccnc2)[C@H](CO)O1)NCc1ccc2c(c1)OCO2 | -1.5 | · | · | · | · | · | · | · | · | · | · | ·
CC(=O)Nc1nc(-c2ccc(-c3ccccc3)cc2)cs1 | 67.6* | · | 40.1* | · | · | · | 0.95 | 0.894 | 1.46 | -11.6 | -35.0 | 0.5
Clc1ccc(-c2cn3cccnc3n2)cc1Cl | 73.1* | 59.5 | 16.8 | -7.5 | -4.0 | 54.3 | 1.04 | 1.34 | 0.922 | 11.9 | -25.0 | 2.7
COc1ccc2nc3ccccc3[n+]([O-])c2c1 | 72.1* | 26.1 | 4.0 | · | · | · | 1.38 | 1.3 | 2.53 | -6.2 | -13.7 | -11.0
CCCC1CCC(c2nc(-c3cccnc3)no2)CC1 (stereo not drawn) | 60.1* | 73.2 | · | -2.3 | -0.4 | 11.4 | 1.2 | ? | 1.66 | -2.6 | -27.3 | -9.8
Cc1ccc(-n2c(-c3cc(-c4ccco4)[nH]n3)n[nH]c2=S)c(Br)c1 | · | · | -1.1 | 7.8 | -1.1 | 18.8 | · | · | · | · | · | ·
O=C(Nc1ccc(-c2cnco2)cc1)c1ccc(F)cc1F | 63.2* | 42.4 | 38.7* | -9.1 | 2.4 | 21.0 | 1.13* | 0.966 | 0.78 | -2.0 | -42.2 | 2.3
COCC(=O)N1C[C@@H]2[C@H](c3ccccc31)[C@@H](CO)N2C(=O)C1CCOCC1 | -1.3 | · | · | · | · | · | · | · | · | · | · | ·
O=C(C[C@H]1CC[C@@H]2[C@H](COC[C@H](O)CN2C(=O)c2ccccc2F)O1)NCc1ccc(Cl)cc1 | -11.1 | · | · | · | · | · | · | · | · | · | · | ·
CC(=O)c1c(C)[nH]c(C(=O)Nc2cc(C)ccc2C)c1C | 0.5 | 4.2 | 1.6 | -5.0 | -1.8 | 8.6 | · | · | · | · | · | ·
Cc1cc(Cl)cc2sc(NC(=O)C3CC3)nc12 | 18.5 | 0.5 | 7.7 | -0.8 | 0.6 | 25.4 | · | · | · | · | · | ·
COc1ccc(NC(=S)NCCC2=CCCCC2)cc1OC | · | -6.0 | -0.9 | -3.2 | -3.3 | 10.5 | · | · | · | · | · | ·
CCN(CC)c1nc2c3c(nc4c(c3c1C#N)CC(=O)N4c1ccc(Cl)cc1)NC(C)=N2 | · | 5.8 | 3.5 | -1.2 | 4.6 | -13.9 | · | · | · | · | · | ·
O=C(N[C@@H]1C=C[C@@H](CC(=O)N2CCOCC2)O[C@H]1CO)c1ccc2c(c1)OCO2 | 1.7 | · | · | · | · | · | · | · | · | · | · | ·
Cc1onc(-c2ccccc2)c1C(=O)Nc1nc(-c2cc(F)ccc2F)cs1 | 29.8 | ? | -2.2 | 0.0 | 2.2 | -9.4 | · | · | · | · | · | ·
CC(=O)c1ccc(NC(=O)c2cc(C)nc3ccccc23)cc1 | 62.0* | 54.3 | 4.8 | -4.8 | -1.9 | 19.1 | 1.35 | 1.09 | 1.52 | 4.3 | -26.7 | -3.4
Cc1ccc(Nc2cccccc2=O)cc1 | 54.7* | ? | 26.2 | -0.8 | -0.3 | -8.1 | 1.13 | 1.08 | 1.77 | -5.4 | -20.9 | -8.7
c1ccc(Nc2nc(-c3ccncc3)cs2)cc1 | 58.9* | 143.6* | · | -0.8 | 2.8 | -10.8 | 1.38 | 1.08 | 3.48 | -11.5 | 43.3 | -8.2
c1ccc(-c2csc(Nc3cccnc3)n2)nc1 | 61.1* | 56.7 | · | -8.5 | -6.1 | 46.5 | 1.11 | 1.06 | 1.34 | -15.4 | -14.4 | -5.6
CN(C)CC(=O)N[C@H]1CC[C@@H](CCNC(=O)C2CCC2)O[C@@H]1CO | -1.8 | · | · | · | · | · | · | · | · | · | · | ·
SMILES | esBAF inh | MITF act | Wnt bcat act | APOBEC3G inh | APOBEC3A inh | PHOSPHO1 inh | esBAF Ring1 qPCR | Fgf4 repress | esBAF Bmi1 qPCR | A549 tox SP | HepG2 tox SP | HEK293 tox SP
Cc1ccc(NC(=O)c2ccnc(C(C)(C)C)c2)cc1 | 70.7* | · | 17.8 | -10.9 | -9.5 | 2.5 | 1.15 | 0.927 | 1.57 | 0.6 | -46.5 | -13.0
CN(C)C(CNC(=O)c1ccc2nccnc2c1)c1ccco1 (stereo not drawn) | ? | 21.3 | 17.3 | 10.9 | 3.8 | · | · | · | · | · | · | ·
COC(=O)C1=C(C)N(Cc2ccccc2)C(=NCc2ccccc2)N[C@H]1c1cccc(C(F)(F)F)c1 | -83.4 | -87.3 | · | -1.0 | 19.3 | · | · | · | · | · | · | ·
COc1ccc(NC(=O)O/N=C/c2ccc(N(C)C)cc2)cc1 | 16.9 | 30.9 | 12.6 | -3.1 | -1.0 | 34.0 | · | · | · | · | · | ·
COCCN1C(=O)N[C@@H](c2ccccc2)[C@@H](C(=O)OC)[C@H]1C | -7.3 | 2.2 | -2.5 | -8.0 | -1.7 | · | · | · | · | · | · | ·
C=CCN(C(=O)CC(NC(C)=O)c1ccccc1)c1nc(-c2ccc(S(C)(=O)=O)cc2)cs1 (stereo not drawn) | 77.8* | 48.3 | 5.3 | -12.9 | -3.0 | 30.4 | 0.939 | 1.23 | 1.12 | -12.3 | -11.2 | -17.7
CS(=O)(=O)c1cccc(-c2csc(N3CCC(C(N)=O)CC3)n2)c1 | 67.9* | 49.7 | 8.6 | -8.2 | -3.5 | · | 1.2 | 0.862 | 1.26 | -6.4 | 2.5 | -5.9
c1ccc(-n2ncc3c(N4CCCCC4)ncnc32)cc1 | -72.5 | -15.6 | -1.6 | -6.4 | -1.8 | 34.8 | · | · | · | · | · | ·
